The nature of assay [1]: qHTS assay to identify small molecule antagonists of the vitamin D receptor (VDR) signaling pathway - cell viability counter screen (AID 743225). Further: nearly all actives have a fitted effect of over 50% in size. The procedure, abridged:
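Viability counter screen run in the same wells as the beta-lactamase reporter assay: HEK 293T VDR-UAS-bla cells, 16 h compound exposure at 37C with 3 nM (final) 1-alpha,25-dihydroxyvitamin D3. CellTiter-Glo luminescence, 30 min, room temperature.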
(In qHTS, concentration-response curves come from the screen itself.)

Assay [2] can be described thus: qHTS assay to identify small molecule agonists of the NFkB signaling pathway (AID 1159509; active means well fitted curve in the direction sought with a large enough effect in the signal ratio in the repeat runs, not every such curve was filed as active; the % refers to the signal ratio; further: series mostly up to about 61 µM). The procedure, abridged: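 Pathway activation was measured in ME-180 cells stably expressing beta-lactamase under NF-kB response element control. Substrate cleavage was read as the 460/530 nm emission shift after 5 hr compound incubation.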
Assay [3] in a line: qHTS assay to identify small molecule agonists of the NFkB signaling pathway - cell viability counter screen (AID 1159515; calls by dose curve; further: series mostly up to about 61 µM; nearly all actives have a fitted effect of over 55% in size). The procedure, abridged:
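Read by CellTiter-Glo luminescence (30 min, room temperature) in the wells also used for the beta-lactamase FRET read. ME-180 NFkB-bla cells at 2,000 per well were plated overnight, then exposed to compound for 5 hr at 37 C.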

Assay [4] can be described thus: qHTS assay to identify small molecule agonists of the endoplasmic reticulum stress response signaling pathway (AID 1159516; active means well fitted activation curve with a large enough effect in the signal ratio in the repeat runs, not every such curve was filed as active; the % refers to the signal ratio). The procedure, abridged:
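Ratiometric FRET readout (405 nm excitation; 460 and 530 nm emission) of a beta-lactamase gene driven by the ER stress response element, after 2 hr substrate loading. HeLa ESRE-bla cells were seeded overnight and treated with compounds for only 5 hr at 37 C.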

Assay [5] can be described thus: qHTS assay to identify small molecule agonists of the endoplasmic reticulum stress response signaling pathway - cell viability counter screen (AID 1159517; calls by dose curve; further: series mostly up to about 61 µM; nearly all actives have a fitted effect of over 50% in size). The procedure, abridged:
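In parallel with the ESRE reporter read, cytotoxicity was scored by CellTiter-Glo luminescence (30 min, room temperature) on HeLa ESRE-bla cells dosed for 5 hr.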

The nature of assay [6]: qHTS assay to identify small molecule antagonists of the retinoid-related orphan receptor gamma (ROR-gamma) signaling pathway - cell viability counter screen (AID 1159520). Further: nearly all actives have a fitted effect of over 50% in size. The procedure, abridged: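 Tet-on ROR gamma CHO cells were given compounds for 2 hr, then doxycycline hyclate at 1 uM final, and incubated 16 hr at 37 C. Viability was measured as ATP content by CellTiter-Glo luminescence.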

Assay [7] has as its target Nuclear receptor ROR-gamma (Homo sapiens) (UniProt P51449). As to the kind of experiment: qHTS assay to identify small molecule antagonists of the retinoid-related orphan receptor gamma (ROR-gamma) signaling pathway (AID 1159521; further: top concentration of the series differs between compounds; nearly all actives have a fitted effect of over 50% in size). The procedure, abridged: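 Luminescence readout (ONE-Glo, 30 min RT) after 16 h doxycycline induction; loss of signal scored as antagonism. CHO cells with TET-inducible RORγ and RORE-LUC reporter; compounds added 2 h before 1 uM final doxycycline.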

Assay [8] can be described thus: qHTS assay to identify small molecule agonists of the AP-1 signaling pathway - cell viability counter screen (AID 1159525; calls by dose curve; further: nearly all actives have a fitted effect of over 55% in size). The gist of the method: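 Same-well cytotoxicity counter screen of the Tox21 10K library in ME-180 cells. The readout is ATP-dependent luminescence after 5 h compound treatment. Data are normalised to DMSO and tetra n-octyl ammonium bromide controls.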

Assay [9] in a line: qHTS assay to identify small molecule agonists of the AP-1 signaling pathway (AID 1159526; calls by dose curve).
In assay [10] the target is Retinoic acid receptor RXR-alpha (Homo sapiens) (UniProt P19793). The experiment in a line: qHTS assay to identify small molecule agonists of the RXR signaling pathway (AID 1159527; calls by dose curve; further: nearly all actives have a fitted effect of over 35% in size; further: potency means the concentration at half of the fitted maximal effect). The gist of the method: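 Agonist mode; 9-cis retinoic acid positive control. HEK 293T UAS-bla reporter cells, 2% charcoal-stripped FBS, 16 hr compound exposure at 37 C/5% CO2. LiveBLAzer B/G FRET substrate 2 hr RT; ex 405, em 460/530 nm.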

Assay [11] can be described thus: qHTS assay to identify small molecule agonists of the RXR signaling pathway - cell viability counter screen (AID 1159529). The procedure, abridged:
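Luminescence from CellTiter-Glo (30 min, RT) measured viability in the same wells as the beta-lactamase reporter readout. Cells: GeneBLAzer RXR-alpha HEK 293T, 2% charcoal-stripped FBS. Compound exposure 16 hr, 37 C.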

Assay [12] in a line: qHTS assay to identify small molecule antagonists of the retinoid acid receptor (RAR) signaling pathway - cell viability counter screen (AID 1159551). Further: nearly all actives have a fitted effect of over 35% in size. The gist of the method: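 Cytotoxicity counter screen: ATP content quantified by CellTiter-Glo luminescence in C3RL4 cells treated 6 hr at 37 C with compound and retinol (1 uM final). Cells plated at 1,000/well and cultured overnight before dosing.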

A short description of assay [13]: qHTS assay to identify small molecule antagonists of the retinoic acid receptor (RAR) signaling pathway (AID 1159552; further: nearly all actives have a fitted effect of over 50% in size). The procedure, abridged:
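Luminescence from a RARE luciferase reporter in C3RL4 cells served as read-out. Cells received compounds together with 1 uM final retinol and incubated 6 hr at 37 C before detection reagent was added for 30 min at room temperature.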

Assay [14] in a line: qHTS assay to identify small molecule agonists of the retinoic acid receptor (RAR) signaling pathway (AID 1159553). The gist of the method:
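Luminescence was measured 30 min after luciferase reagent addition at room temperature. Before that, C3RL4 reporter cells (1,000 per well, plated overnight) were treated with compound for 6 hr at 37 C and 5% CO2.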

A short description of assay [15]: qHTS assay to identify small molecule antagonists of the estrogen related receptor (ERR) signaling pathway from Tox21 library - cell viability counter screen (AID 1224834). Further: nearly all actives have a fitted effect of over 30% in size. The gist of the method:
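CellTiter-Fluor fluorescence, read after 30 min at 37 C, measures viability of ERR cells. Cells plated at 2,000/well and incubated 6 h before pin-tool compound addition, then exposed 17.5 hours at 37 C.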

Assay [16] has as its target Luciferin 4-monooxygenase (Photinus pyralis) (UniProt P08659). The experiment in a line: qHTS assay to identify small molecule inhibitors of firefly luciferase (AID 1224835). Further: nearly all actives have a fitted effect of over 25% in size. Further: potency means the concentration at half of the fitted maximal effect. The procedure, abridged:
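Biochemical qHTS: compounds run as interplate titrations against purified firefly enzyme, with D-luciferin and ATP each at its KM concentration. Light output recorded by CCD imaging.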

The nature of assay [17]: qHTS assay to identify small molecule agonists of the constitutive androstane receptor (CAR) signaling pathway - cell viability counter screen (AID 1224836). Further: series mostly up to about 92 µM; nearly all actives have a fitted effect of over 45% in size. The gist of the method:
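Viability read-out: CellTiter-Fluor fluorescence after 23 h compound exposure at 37 C/5% CO2 in double-stable HepG2-CYP2B6-hCAR cells, with PK11195 present at 0.75 uM final; compounds tested in 15-point titration.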

Assay [18] in a line: qHTS assay to identify small molecule antagonists of the constitutive androstane receptor (CAR) signaling pathway - cell viability counter screen (AID 1224837). Further: series mostly up to about 92 µM; nearly all actives have a fitted effect of over 45% in size. The procedure, abridged:
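Cytotoxicity counter-screen: CellTiter-Fluor fluorescence after 23 h compound exposure (15-point qHTS) in double-stable HepG2-CYP2B6-hCAR cells, with 50 nM CITCO added.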

Assay [19] deals with Nuclear receptor subfamily 1 group I member 3 (Homo sapiens) (UniProt Q14994). As to the kind of experiment: qHTS assay to identify small molecule antagonists of the constitutive androstane receptor (CAR) signaling pathway (AID 1224838).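 Further: HepG2 cells stably expressing hCAR with CYP2B6 luciferase reporter stimulated by CITCO; nearly all actives have a fitted effect of over 40% in size.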 The gist of the method: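 Antagonism measured as luciferase signal (ONE-Glo, 30 min, room temperature) in CAR-stimulated cells: HepG2-CYP2B6-hCAR double-stable line exposed 24 hr at 37 C to compound in a 15-point series plus 50 nM CITCO.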

Assay [20] has the same target. The experiment in a line: qHTS assay to identify small molecule agonists of the constitutive androstane receptor (CAR) signaling pathway (AID 1224839).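 Further: HepG2 cells stably carrying human CAR and a CYP2B6 luciferase reporter; series mostly up to about 92 µM; nearly all actives have a fitted effect of over 15% in size.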 The procedure, abridged:
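Luminescence read-out (ONE-Glo, 30 min, room temperature) from double-stable HepG2-CYP2B6-hCAR cells exposed 24 h to 15-point compound series in presence of 0.75 uM PK11195 final.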

Records with an inconclusive call do not appear. Active and inactive are the calls of the source. Unless noted, the call rests on the fitted dose curve; in most records, active means well fitted curve in the direction sought with a large enough effect in the repeat runs; inconclusive means weak or mixed curves; inactive means no such curve, though single readings can be large; an effect the other way counts as inactive or inconclusive.

Nuclear receptor subfamily 1 group I member 3 (Homo sapiens), sequence (Q14994 whole entry, looked up): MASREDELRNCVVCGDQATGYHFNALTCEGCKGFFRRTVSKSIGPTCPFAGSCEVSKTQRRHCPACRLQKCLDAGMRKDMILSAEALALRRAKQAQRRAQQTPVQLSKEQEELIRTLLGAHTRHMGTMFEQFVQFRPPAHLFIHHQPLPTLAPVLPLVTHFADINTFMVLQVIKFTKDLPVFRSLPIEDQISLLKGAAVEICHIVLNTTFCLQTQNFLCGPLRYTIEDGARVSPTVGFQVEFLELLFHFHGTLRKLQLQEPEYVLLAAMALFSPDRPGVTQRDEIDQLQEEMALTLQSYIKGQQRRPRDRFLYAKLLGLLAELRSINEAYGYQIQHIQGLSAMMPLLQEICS
Retinoic acid receptor RXR-alpha (Homo sapiens), sequence (P19793 whole entry, looked up): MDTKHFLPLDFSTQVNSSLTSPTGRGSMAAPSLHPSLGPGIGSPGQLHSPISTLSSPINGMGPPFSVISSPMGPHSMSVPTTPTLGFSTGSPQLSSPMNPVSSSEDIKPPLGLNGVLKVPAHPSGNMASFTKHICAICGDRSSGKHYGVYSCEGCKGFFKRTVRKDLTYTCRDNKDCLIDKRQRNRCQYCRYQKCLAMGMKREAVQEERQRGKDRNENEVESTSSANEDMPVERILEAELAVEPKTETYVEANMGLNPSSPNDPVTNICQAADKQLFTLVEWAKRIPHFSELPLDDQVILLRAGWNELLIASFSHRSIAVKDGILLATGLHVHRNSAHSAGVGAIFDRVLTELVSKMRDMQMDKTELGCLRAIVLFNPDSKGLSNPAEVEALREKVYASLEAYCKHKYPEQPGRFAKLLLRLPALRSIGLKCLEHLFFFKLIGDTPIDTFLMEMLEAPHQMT
Luciferin 4-monooxygenase (Photinus pyralis), sequence (P08659 whole entry, looked up): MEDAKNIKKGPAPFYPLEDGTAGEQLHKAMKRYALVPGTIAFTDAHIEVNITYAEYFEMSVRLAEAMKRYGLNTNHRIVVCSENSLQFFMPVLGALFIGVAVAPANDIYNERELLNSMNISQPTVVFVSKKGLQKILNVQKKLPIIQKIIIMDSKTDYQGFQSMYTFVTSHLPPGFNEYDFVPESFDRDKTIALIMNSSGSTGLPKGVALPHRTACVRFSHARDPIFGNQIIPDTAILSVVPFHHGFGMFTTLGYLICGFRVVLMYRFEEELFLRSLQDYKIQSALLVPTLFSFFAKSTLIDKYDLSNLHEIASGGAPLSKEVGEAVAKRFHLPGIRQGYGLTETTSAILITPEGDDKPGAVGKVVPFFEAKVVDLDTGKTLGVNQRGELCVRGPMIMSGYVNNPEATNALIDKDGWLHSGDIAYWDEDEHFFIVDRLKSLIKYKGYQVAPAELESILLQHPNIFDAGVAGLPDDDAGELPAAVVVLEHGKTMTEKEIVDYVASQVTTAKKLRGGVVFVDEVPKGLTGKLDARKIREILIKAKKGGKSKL

Regarding `C[C@H]1[C@@H](c2ccccc2)NC(=O)N1C`, the compound was called inactive in assay [1], in [2], in assay [3], in assay [4], in assay [5] and in [6]. For the same compound, the call in [7], in assay [8], in assay [9], in assay [11], in assay [12] and in assay [13] was inactive. Besides, the outcome in [15], in [17] and in assay [18] was inactive. The Potency entry in [10], in assay [14], in assay [16], in assay [19] and in assay [20] was “inactive” throughout.

On to `Cc1ccc(C(C)NC(=O)[C@@H](NC(=O)OC(C)C)C(C)C)cc1` (stereo not given in full), for which the compound was classed as inactive in assay [1], in [2], in assay [3], in assay [4], in [5] and in assay [6]. Further, the call in [7], in [8], in assay [9], in assay [11], in assay [12] and in assay [13] was inactive. For the same compound, the outcome in assay [15], in [17] and in assay [18] was inactive. In addition, the Potency entry in assay [10], in [14], in [16], in assay [19] and in assay [20] was “inactive” in each case.

Regarding `CCC(C)C(=O)OCCc1ccccc1` (stereo not given), the result in assay [1], in [2], in [3], in [4], in assay [5] and in [6] was inactive. Besides, the compound was called inactive in assay [7], in assay [8], in assay [9], in assay [11], in assay [12] and in assay [13]. Also, the compound was classed as inactive in assay [15], in [17] and in assay [18]. Also, the Potency was 43.6 µM (active) in assay [10] and 50.2 µM (active) in assay [16]. In addition, the Potency entry in assay [14], in assay [19] and in assay [20] was “inactive” in each case.

As for `Cc1cccc(Cl)c1`, the compound was called inactive in assay [1], in assay [2], in assay [3], in assay [4], in assay [5] and in [6]. Further, the compound was classed as inactive in assay [7], in assay [8], in assay [9], in assay [11], in [12] and in assay [13]. Moreover, the compound was called inactive in assay [15], in assay [17] and in [18]. The Potency entry in assay [10], in [14], in assay [16], in assay [19] and in assay [20] was “inactive” throughout.

With `O=C[O][Al]([O]C=O)[O]C=O`, the call in assay [1], in assay [2], in assay [3], in assay [4], in assay [5] and in [6] was inactive. For the same compound, the compound was called inactive in assay [7], in [8], in [9], in [11], in assay [12] and in [13]. For the same compound, the outcome in assay [15], in assay [17] and in [18] was inactive. Also, the Potency result in assay [10], in assay [14], in assay [19] and in [20] was “inactive” throughout. Further, in assay [16], the Potency was 63.3 µM (active).

For `COC(=O)CCCCC(=O)O`, the compound was called inactive in assay [1], in assay [2], in assay [3], in [4], in assay [5] and in [6]. The outcome in assay [7], in assay [8], in assay [9], in assay [11], in [12] and in assay [13] was inactive. In addition, the outcome in assay [15], in [17] and in [18] was inactive. Besides, the Potency entry in assay [10], in assay [14], in assay [16], in [19] and in assay [20] was “inactive” throughout.

On to `CC(C)CCOC(=O)c1ccccc1`, for which the result in [1], in assay [2], in assay [3], in assay [4], in [5] and in assay [6] was inactive. Also, the call in assay [7], in assay [8], in assay [9], in assay [11], in assay [12] and in assay [13] was inactive. Besides, the outcome in [15], in assay [17] and in assay [18] was inactive. Further, the Potency entry in assay [10], in [14], in [19] and in assay [20] was “inactive” in each case. For the same compound, the Potency in assay [16] is 71 µM (active).

For the origin of these results see PubChem BioAssay (Tox21).
